Screens deposited in PubChem BioAssay by National Center for Advancing Translational Sciences (NCATS).
Most compounds without a hit are left out; they make up all but 10% or so of the library.
HEK293 tox – HEK 293 cell cytotoxicity; HEK 293 viability, ATP luminescence (CellTiter-Glo), 48-72 h; Potency, µM (titrated, usually from 115 µM), inactives show at the highest dose activity change, negative = cytotoxicity, hits mostly inhibitors; 94,000 compounds, 6.6% hits; further: on the % scale 0 is the no-effect control and ±100 the full control effect; nearly all actives have a fitted effect of over 60% in size
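Read-out: CellTiter-Glo ATP luminescence. Cells: HEK 293, 250 cells/well. Exposure: 48 or 72 hr, 37 degree Celsius.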
GPT2 inhibitor – GPT2 alanine aminotransferase inhibition | Q8TD30 | Recombinant GPT2, coupled pyruvate oxidase/HRP Amplex Red fluorescence | Potency, µM (series often up to 57.7 µM), for inactives: at the top dose activity change, negative = inhibition, usual class: inhibitors | 100,000 compounds, 0.25% hits; further: on the % scale 0 is the no-effect control and ±100 the full control effect; nearly all actives have a fitted effect of over 60% in size
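Fluorescence read-out: pyruvate from GPT2 turnover coupled to pyruvate oxidase, HRP and Amplex Red (0.2mM ThPP, 0.2U/mL PO and HRP, 50uM Amplex final). Substrates 250uM a-KG, 2mM L-alanine; enzyme 10ng/uL; 30 min RT.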
hNpr1 antagonist – antagonists of human natriuretic peptide receptor Npr1. HEK293 hNpr1 GloSensor cGMP, ANP-stimulated luminescence. Potency, µM (series often up to 46.3 µM), without a hit: top-dose activity change, negative = inhibition, most hits filed as inhibitors. 76,000 compounds, 1.6% hits; calls by dose curve; further: on the % scale 0 is the no-effect control and ±100 the full control effect; nearly all actives have a fitted effect of over 60% in size
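Compound pre-incubated 30 min at room temperature on GloSensor-loaded HEK293 cells stably carrying hNpr1 and the pGS-40F cGMP biosensor. Stimulation uses hNppA at 0.1 nM final; luminescence is taken at baseline and 20 min post-agonist.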
FLuc inh-1 – Photinus pyralis luciferase inhibition; purified P. pyralis luciferase, luminescence, biochemical; Potency, µM (series often up to 115 µM), most hits filed as inhibitors; P08659; 76,000 compounds, 2.5% hits; further: on the % scale 0 is the no-effect control and ±100 the full control effect; nearly all actives have a fitted effect of over 65% in size
Target sequence (P08659 whole entry, looked up): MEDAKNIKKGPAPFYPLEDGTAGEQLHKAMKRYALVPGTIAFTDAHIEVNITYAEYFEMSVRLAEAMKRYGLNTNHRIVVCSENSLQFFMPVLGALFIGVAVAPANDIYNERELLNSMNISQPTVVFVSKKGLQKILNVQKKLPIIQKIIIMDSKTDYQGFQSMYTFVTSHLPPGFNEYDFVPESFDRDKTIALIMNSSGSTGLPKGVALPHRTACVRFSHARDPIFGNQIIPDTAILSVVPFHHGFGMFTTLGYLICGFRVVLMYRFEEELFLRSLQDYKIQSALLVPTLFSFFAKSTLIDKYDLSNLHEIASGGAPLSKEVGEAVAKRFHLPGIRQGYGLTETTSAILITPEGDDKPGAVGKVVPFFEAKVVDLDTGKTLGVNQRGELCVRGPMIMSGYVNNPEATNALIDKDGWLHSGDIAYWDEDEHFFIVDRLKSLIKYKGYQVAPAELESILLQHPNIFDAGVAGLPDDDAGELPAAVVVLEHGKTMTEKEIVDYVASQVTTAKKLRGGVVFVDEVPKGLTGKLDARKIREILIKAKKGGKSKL
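Purified P. pyralis luciferase (10nM final) in 50mM Tris acetate pH 7.5, 10mM Mg acetate, 0.01% Tween-20, 0.05% BSA with 10uM D-luciferin and 10uM ATP. Compounds titrated qHTS. Luminescence imaged on CCD.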
3T3 cytotox – kills NIH 3T3 cells; AID 1345082; Potency, µM (titrated, usually from 96.7 µM), for the others: at the top dose activity change, negative = cytotoxicity, most hits filed as inhibitors; 94,000 compounds, 4.3% hits; NIH 3T3 viability, CellTiter-Glo ATP luminescence, 48-72 h; further: on the % scale 0 is the no-effect control and ±100 the full control effect; nearly all actives have a fitted effect of over 55% in size
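Cytotoxicity is measured as loss of cellular ATP: NIH 3T3 cells (400/well) are exposed to compound for 48 or 72 hr at 37 °C, then CellTiter-Glo luminescence is imaged after 10 min at room temperature.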
FLuc SDR no ATP – stabilizes firefly luciferase without ATP; shares compounds with FLuc inh-1; Purified FLuc-C-HiBiT, Nano-Glo HiBiT luminescence, no ATP; Potency, µM (titrated, usually from 32.7 µM), for the others: at the highest dose activation (signal gain), most hits filed as activators; 1,300 compounds, 7.8% hits; AID 1963318; further: nearly all actives have a fitted effect of over 55% in size
FLuc SDR ATP – firefly luciferase binding stabilization, ATP added. shares compounds with FLuc inh-1. purified FLuc-C-HiBiT + ATP, HiBiT complementation luminescence. Potency, µM (titrated, usually from 32.7 µM), inactives show at the top dose activation (gain of signal), hits mostly activators. 1,300 compounds, 8.7% hits;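 further: signal reports ligand binding via conformational change of the enzyme rather than luciferase catalysis; % of control where 0% means no effect; nearly all actives have a fitted effect of over 55% in size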
FLuc inh-2 – blocks firefly luciferase enzymatic activity; purified FLuc-C-HiBiT enzyme, luciferin luminescence; Potency, µM (series often up to 32.7 µM), without a hit: top-dose activity change, negative = inhibition, hits mostly inhibitors; shares compounds with FLuc inh-1; 1,300 compounds, 42% hits; AID 1963320; further: on the % scale 0 is the no-effect control and ±100 the full control effect; nearly all actives have a fitted effect of over 70% in size
* hit, by the source's call; i = inactive; ? = inconclusive; . = no result shown; [ ] = another dose, or the depositor's remark. Unless noted, the call rests on the fitted dose curve; in most records, active means well fitted curve in the direction sought with a large enough effect; inconclusive means small, poorly fitted or top-dose-only effect, or another doubt; inactive means no such curve, though single readings can be large; an effect the other way counts as inactive or inconclusive. Potency means the concentration at half of the fitted maximal effect.

SMILES	HEK293 tox	GPT2 inhibitor	hNpr1 antagonist	FLuc inh-1	3T3 cytotox	FLuc SDR no ATP	FLuc SDR ATP	FLuc inh-2
Cc1ccc(C2Cn3nnc(C(=O)N4CCC(C(=O)NCc5ccncc5)CC4)c3CO2)cc1 (centres undefined)	1.0%	0.9%	-3.5%	14.1µM*	-28.6%	7.4%	?	?
COc1cccc(N2C(=O)NC(=NC3CCCC3)C23CCCN(Cc2ccsc2)C3)c1 (centres undefined)	?	-19.8%	.	.	?	.	.	.
COc1cccc(NC(=O)c2cnc3c(c2)N([S+](=O)([O-])c2cccnc2)CCC3)c1	-22.4%[172 µM]	1.9%[88.5 µM]	0.2%[70.6 µM]	i	?	.	.	.
COc1ccc(C(=O)Nc2ccc3n(c2=O)C[C@H]2C[C@@H]3CN(C(=O)CCCC(=O)O)C2)cc1	3.1%	3.5%	4.4%	12.6µM*	0.5%	?	19.0%	?
COc1cccc(CC(=O)Nc2ccc(-c3nc4ccccc4s3)cc2Cl)c1	.	.	.	.	.	12.6%	9.3%	-9.4%
Cc1ccc2nc([C@H]3CCN(Cc4cccs4)C3)[nH]c2c1	56.2µM*	i	-28.1%[70.6 µM]	7.08µM*	?	15.6%[49.3 µM]	17.4%[49.3 µM]	?
COc1ccc(C(=O)N2CCC3(CC2)N=C(c2cccc(Br)c2)NO3)cc1OC	?	i	?	i	?	.	.	.
O=C(Nc1ccc(O)c(-c2nc3ccccc3s2)c1)c1cc2ccccc2o1	.	.	.	.	.	13.6%	9.7%	-1.3%
FC(F)(F)c1cccc(CCC2CCCN(Cc3cccnc3)C2)c1 (centres undefined)	?	i	-0.2%	i	-28.7%	.	.	.
N#Cc1cnc2c(Cl)cc(NCc3cn(CCN4CCCCCC4)nn3)cc2c1Nc1ccc(F)c(Cl)c1	.	i	.	.	.	.	.	.
Cc1noc([C@@H]2C[C@H](NC(=O)Nc3cccc(F)c3)CN2C)n1	-20.3%[172 µM]	-10.1%[88.5 µM]	3.1%[70.6 µM]	i	?	.	.	.
COc1ccc(-c2cc(C(=O)NCC(F)(F)F)nn3cnnc23)cc1	-26.0%	i	.	.	?	.	.	.
Cc1ccc(Cl)cc1NC(=O)c1cc(-c2ccc3c(c2)OCCO3)on1	.	.	.	.	.	?	?	1.76µM*
Cc1ccc(C(=O)N2CC(c3ncc(C)n3Cc3ccccc3)C2)cn1	?	2.6%	.	.	-33.4%	.	.	.
O=C(O)CCSc1nnc(-c2ccc(Cl)cc2Cl)o1	.	.	.	.	.	?	0.7µM*	0.495µM*
CC(C)c1ccc(NC(=O)c2ccc(CN3C(=O)NC4(CCOCC4)C3=O)cc2)cc1	?	4.8%	10µM*	2µM*	39.8µM*	?	?	3.51µM*
O=C(Nc1ccc(F)cc1)[C@@H]1C[C@@H](c2ccc(F)cc2)N([S+](=O)([O-])c2cccnc2)C1	?	?	-1.7%	i	?	.	.	.
Cc1ccccc1CN1CC[C@H](c2nc3ccccc3s2)C1	70.8µM*	-5.7%[88.5 µM]	-25.9%[70.6 µM]	7.94µM*	?	12.4%[49.3 µM]	10.0%[49.3 µM]	?
COc1ccc(CC(=O)Nc2ccc(-c3nc4ccccc4s3)cc2Cl)cc1OC	.	.	.	.	.	15.5%	10.8%	-19.2%
NC(=O)c1cccc(-c2cc3c(cn2)CN(Cc2ccccc2)CCN3)c1	?	2.6%[88.5 µM]	-1.9%[70.6 µM]	14.1µM*	-20.1%[138 µM]	17.4%[49.3 µM]	12.1%[49.3 µM]	?
C=C1C(=O)O[C@@H]2/C=C(\CO)CC/C=C(/C=O)C[C@@H](O)[C@@H]12	.	i	.	.	.	.	.	.
O=C(C1CCCC1)N1CC2(CCN(Cc3ccccn3)C2)Cc2ccccc21 (centres undefined)	?	-12.6%	.	.	?	.	.	.
COC(=O)c1[nH]nc2c1C(c1ccc(OC)c(OC)c1Cl)CC(=O)N2 (centres undefined)	-17.3%	-4.0%[11.5 µM]	-1.2%	i	-16.5%	.	.	.
Cc1ccc(-c2cc3c(=O)n(CCNC(=O)c4ccc(N(C)C)cc4)ccn3n2)c(C)c1	?	i	-17.7%	2.51µM*	-16.5%	19.8%	14.0%	?
Fc1ccc(Cc2cn3cc(-c4ccc(F)cc4)nc3s2)cc1	.	.	.	.	.	?	?	0.881µM*
SMILES	HEK293 tox	GPT2 inhibitor	hNpr1 antagonist	FLuc inh-1	3T3 cytotox	FLuc SDR no ATP	FLuc SDR ATP	FLuc inh-2
Cc1cn2nc(C(=O)NCc3ccccn3)cc2c(=O)[nH]1	-6.0%	i	18.1%	i	-16.2%	.	.	.
CC(C)n1cc(-c2cc(C(=O)N3CCC(C)(C)C3)c3ccc(F)cc3n2)cn1	?	0.1%	-13.1%	5.01µM*	?	?	?	4.95µM*
O=C(NC1CCOCC1)C1CCN(c2nccc(Nc3ccccc3F)n2)CC1	i	-2.0%	.	.	-24.1%	.	.	.
Nc1nc2c([nH]c(=O)n2[C@H]2C[C@H](O)[C@@H](CO)O2)c(=O)[nH]1	.	.	.	.	.	11.4%	7.9%	7.0%
COCC(=O)Nc1nc2c(s1)C[C@]1(C)CC[C@@H]3[C@H](OC(=O)[C@H]3C)[C@H]1[C@@H]2C	?	-10.9%[88.5 µM]	5.62µM*	0.631µM*	-20.8%[138 µM]	6.4µM*	4.53µM*	1.61µM*
O=C(Nc1ccccc1)C1CCN(C(=O)N2CC3CC(C2)[C@H]2CCCC(=O)N2C3)CC1 (some centres undefined)	-3.2%	i	-5.3%	i	-6.1%	10.9%	7.6%	4.9%
O=C(COC(=O)c1cc(-c2cccs2)nc2ccccc12)c1ccc(Br)cc1	.	.	.	.	.	14.4%	8.2%	-17.9%
Cc1ccc(-c2noc([C@@H]3CCCN3C(=O)c3cc(F)ccc3Cl)n2)cc1	?	i	-19.9%	i	?	.	.	.
O=C1NCCCCCCN(Cc2ccncc2)[C@@H]2CN(C(=O)Nc3ccc4c(c3)OCCO4)CC[C@H]12	-21.1%	-2.4%	-3.3%	11.2µM*	?	19.6%	16.5%	?
CC1=C[C@@H](CNC(=O)C2CCCCC2)[C@H](C(C)C)C[C@H]1CC(=O)N1CCN(c2ccccn2)CC1	?	-4.7%	-17.2%	i	?	.	.	.
CCC[C@H](C)Oc1nc(N)c2[nH]c(=O)n(CCCCCN3CCCCC3)c2n1	.	.	.	.	.	13.0%	9.1%	-3.5%
